PubChem BioAssay (NCI)
Compounds without any hit were thinned out: in the full panel of roughly 79,000, 15% have a hit. Calls of active or inactive are those of the source. No stated cut-off is given here; in the data, active means growth inhibition above about 70%; inactive means the rest.

Tests used:
[1] = NCI Yeast Anticancer Drug Screen. Data for the rad14 strain (AID 159);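 further: 0% = growth of vehicle-treated control cultures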; conditions: S. cerevisiae rad14 strain growth inhibition, active compounds read high
Procedure, shortened: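 Screen for anticancer potential: a yeast strain altered in DNA damage repair is grown with compound, and reduced growth is quantified against vehicle controls.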

[2] = NCI Yeast Anticancer Drug Screen. Data for the sgs1 mgt1 strain (AID 161);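 further: 0% = growth of cultures given vehicle only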; conditions: S. cerevisiae sgs1 mgt1 strain, active compounds read high
Procedure, shortened: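 Inhibition of yeast growth, normalised to vehicle-treated controls, is reported for a strain bearing genetic alterations in DNA damage repair.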

[3] = NCI Yeast Anticancer Drug Screen. Data for the CLN2oe strain (AID 163);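 further: 0% = growth of vehicle-only control cultures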; conditions: S. cerevisiae CLN2oe strain, active compounds read high
Procedure, shortened: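 Growth of a genetically modified yeast strain is measured after compound exposure and compared with cultures given vehicle alone.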

[4] = NCI Yeast Anticancer Drug Screen. Data for the cln2 rad14 strain (AID 165);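 further: 0% = growth equal to vehicle treated cultures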; conditions: S. cerevisiae cln2 rad14 strain, active compounds read high
Procedure, shortened: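 Compounds are applied to the cln2 rad14 yeast strain, and growth is then compared with that of vehicle-treated cultures to give inhibition.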

[5] = NCI Yeast Anticancer Drug Screen. Data for the bub3 strain (AID 167); conditions: S. cerevisiae bub3 mutant strain, active compounds read high
Procedure, shortened: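 Screening used yeast with an engineered genetic alteration affecting cell cycle control. Compound-exposed cultures were compared with vehicle cultures, and reduced growth was taken as inhibition.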

[6] = NCI Yeast Anticancer Drug Screen. Data for the wt2 strain (AID 169);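 further: 0% = growth of vehicle-treated yeast cultures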; conditions: S. cerevisiae wt2 strain growth inhibition, active compounds read high
Procedure, shortened: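 This strain belongs to a panel of yeast strains with defined genetic alterations in DNA damage repair or cell cycle control. Compounds are applied, and growth inhibition is measured against vehicle-treated cultures.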

[7] = NCI Yeast Anticancer Drug Screen. Data for the sgs1 strain (AID 173);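 further: 0% = growth of vehicle-only control cultures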; conditions: S. cerevisiae sgs1 mutant, active compounds read high
Procedure, shortened: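 Growth of a yeast strain bearing a defined genetic alteration is measured after compound treatment. Inhibition is expressed relative to vehicle-only controls.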

[8] = NCI Yeast Anticancer Drug Screen. Data for the mlh1 rad18 strain (AID 175); conditions: S. cerevisiae mlh1 rad18 strain growth inhibition, active compounds read high
Procedure, shortened: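 Read-out is yeast growth inhibition, calculated against vehicle-only controls. The compound was applied to a strain engineered with DNA damage repair alterations.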

[9] = NCI Yeast Anticancer Drug Screen. Data for the wt1 strain (AID 149);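 further: 0% = growth of vehicle-treated wt1 cultures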; conditions: S. cerevisiae wt1 strain (SPY 50644) growth inhibition, active compounds read high
Procedure, shortened: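 Using yeast strain wt1, compound-induced growth inhibition was determined against vehicle-treated cultures.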

[10] = NCI Yeast Anticancer Drug Screen. Data for the rad50EPP+ strain (AID 151);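 further: 0% = growth of vehicle-treated control cultures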; conditions: S. cerevisiae rad50 mutant strain, active compounds read high
Procedure, shortened: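 Compounds were applied to the rad50EPP+ yeast strain, which bears a defined DNA repair alteration, and growth inhibition was determined relative to vehicle-treated cultures.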

[11] = NCI Yeast Anticancer Drug Screen. Data for the mgt1 strain (AID 153); conditions: S. cerevisiae mgt1 mutant growth inhibition, active compounds read high
Procedure, shortened: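 Strain: mgt1 yeast, one of a set carrying defined DNA damage repair or cell cycle control alterations. Compound-treated growth compared with vehicle.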

[12] = NCI Yeast Anticancer Drug Screen. Data for the rad50 strain (AID 155);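 further: 0% = growth of vehicle-only cultures of the same strain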; conditions: S. cerevisiae rad50 strain growth inhibition, active compounds read high
Procedure, shortened: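 Relative growth inhibition (compound vs vehicle) was measured in yeast with a defined repair-gene alteration.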

[13] = NCI Yeast Anticancer Drug Screen. Data for the mec2-1 strain (AID 157); conditions: S. cerevisiae mec2-1 strain, active compounds read high
Procedure, shortened: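 Strain: mec2-1 (DNA repair/cell cycle alteration). Compound exposure, then growth measured; inhibition expressed relative to vehicle.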

[14] = NCI Yeast Anticancer Drug Screen. Data for the mlh1 strain (AID 171);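 further: 0% = growth of vehicle-treated control cultures of the same strain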; conditions: S. cerevisiae mlh1 strain growth inhibition, active compounds read high
Procedure, shortened: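 Growth of the mutant yeast strain after compound exposure, expressed as inhibition relative to vehicle-only controls.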

[15] = NCI Yeast Anticancer Drug Screen. Data for the rad18 strain (AID 177); conditions: S. cerevisiae rad18 mutant growth inhibition, active compounds read high
Procedure, shortened: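 Growth of the mutant yeast strain after compound exposure, normalised to vehicle-only cultures.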

[16] = at 5.0 µM (retest, dose inferred, filed as 0.5)
[17] = at 50.0 µM (retest, dose inferred, filed as 5.0)

Measured: growth inhibition

Cc1cccc(/C=N/NC(=S)NC2CCCCC2)n1
inactive: [1]; at 100.0 µM 26% | [2]; [16] -25% | [2]; [17] 51% | [3]; at 1.2 µM -14% | [3]; at 3.7 µM -17% | [3]; at 11.0 µM -23% | [3]; at 33.0 µM 18% | [3]; at 100.0 µM 12% | [4]; [16] -24% | [4]; [17] 20% | [4]; at 50.0 µM 40.6% | [5]; at 1.2 µM -6% | [5]; at 3.7 µM -3% | [5]; [16] -30% | [5]; at 11.0 µM 16% | [5]; at 33.0 µM 32% | [5]; at 100.0 µM 20% | [6]; at 1.2 µM -4% | [6]; at 3.7 µM -4% | [6]; at 11.0 µM 1% | [6]; at 33.0 µM 26% | [6]; at 100.0 µM 18% | [7]; at 1.2 µM -3% | [7]; at 3.7 µM -2% | [7]; at 11.0 µM 9% | [7]; at 33.0 µM 40% | [7]; at 100.0 µM 29% | [8]; [16] -19% | [8]; [17] 55% | [8]; at 50.0 µM 62.5%
active: [2]; at 50.0 µM 70.8% | [5]; [17] 79% | [5]; at 50.0 µM 72.7%

C/C(=N\Sc1ccccc1)c1ccccc1O
inactive: [9]; at 1.2 µM -3% | [9]; at 3.7 µM -4% | [9]; at 11.0 µM -4% | [9]; at 33.0 µM 4% | [9]; at 100.0 µM 64% | [10]; at 1.2 µM 3% | [10]; at 3.7 µM 5% | [10]; at 11.0 µM 9% | [10]; at 33.0 µM 35% | [11]; at 1.2 µM 2% | [11]; at 3.7 µM -2% | [11]; at 11.0 µM -1% | [11]; at 33.0 µM 8% | [11]; at 100.0 µM 62% | [12]; at 1.2 µM -3% | [12]; at 3.7 µM -4% | [12]; [16] -144% | [12]; at 11.0 µM 7% | [12]; at 33.0 µM 16% | [13]; at 1.2 µM -1% | [13]; at 3.7 µM 2% | [13]; [16] -48% | [13]; at 11.0 µM -11% | [13]; at 33.0 µM -1% | [13]; [17] -4% | [13]; at 50.0 µM 51.5% | [13]; at 100.0 µM 62% | [1]; at 1.2 µM -4% | [1]; at 3.7 µM -9% | [1]; at 11.0 µM -5% | [1]; at 33.0 µM 9% | [1]; at 100.0 µM 63% | [2]; [16] -63% | [2]; [17] 49% | [2]; at 50.0 µM 33.5% | [4]; [16] -59% | [4]; [17] -38% | [4]; at 50.0 µM 11.5% | [5]; at 1.2 µM 0% | [5]; at 3.7 µM 2% | [5]; [16] -62% | [5]; at 11.0 µM -1% | [5]; at 33.0 µM 5% | [5]; [17] 55% | [5]; at 50.0 µM 49.2% | [5]; at 100.0 µM 53% | [14]; at 1.2 µM 2% | [14]; at 3.7 µM 3% | [14]; at 11.0 µM -2% | [14]; at 33.0 µM 13% | [7]; at 1.2 µM 1% | [7]; at 3.7 µM 4% | [7]; at 11.0 µM 10% | [7]; at 33.0 µM 35% | [8]; [16] -115% | [8]; [17] 59% | [15]; at 1.2 µM -2% | [15]; at 3.7 µM 0% | [15]; at 11.0 µM 4% | [15]; at 33.0 µM 21%
active: [10]; at 100.0 µM 91% | [12]; [17] 71% | [12]; at 50.0 µM 79% | [12]; at 100.0 µM 90% | [14]; at 100.0 µM 79% | [7]; at 100.0 µM 91% | [8]; at 50.0 µM 94.2% | [15]; at 100.0 µM 90%

O=C(NCCNCCNC(=O)c1cc(-c2ccccc2)nc2ccccc12)c1cc(-c2ccccc2)nc2ccccc12
inactive: [10]; at 1.2 µM -1% | [10]; at 3.7 µM 2% | [10]; at 11.0 µM 3% | [10]; at 33.0 µM 9% | [10]; at 100.0 µM 9% | [11]; at 1.2 µM -2% | [11]; at 3.7 µM -1% | [11]; at 11.0 µM -2% | [11]; at 33.0 µM 0% | [11]; at 100.0 µM 1% | [12]; at 1.2 µM -3% | [12]; at 3.7 µM -2% | [12]; [16] -11% | [12]; at 11.0 µM -4% | [12]; at 33.0 µM -2% | [12]; [17] 28% | [12]; at 50.0 µM 31.6% | [12]; at 100.0 µM 1% | [13]; at 1.2 µM -3% | [13]; at 3.7 µM -3% | [13]; [16] -11% | [13]; at 11.0 µM -1% | [13]; at 33.0 µM -2% | [13]; [17] 40% | [13]; at 100.0 µM 5% | [1]; at 1.2 µM -3% | [1]; at 3.7 µM -1% | [1]; at 11.0 µM -2% | [1]; at 33.0 µM 4% | [1]; at 100.0 µM 4% | [2]; [16] 9% | [2]; [17] 7% | [2]; at 50.0 µM 21.6% | [3]; at 1.2 µM -2% | [3]; at 3.7 µM -2% | [3]; at 11.0 µM -3% | [3]; at 33.0 µM -5% | [3]; at 100.0 µM 45% | [4]; [16] -4% | [4]; [17] 45% | [5]; at 1.2 µM -2% | [5]; at 3.7 µM -1% | [5]; [16] 2% | [5]; at 11.0 µM -1% | [5]; at 33.0 µM -5% | [5]; [17] 58% | [5]; at 100.0 µM -2% | [6]; at 1.2 µM -2% | [6]; at 3.7 µM -2% | [6]; at 11.0 µM -1% | [6]; at 33.0 µM -2% | [6]; at 100.0 µM 4% | [14]; at 1.2 µM -2% | [14]; at 3.7 µM 1% | [14]; at 11.0 µM -2% | [14]; at 33.0 µM -2% | [14]; at 100.0 µM -1% | [7]; at 1.2 µM -2% | [7]; at 3.7 µM 0% | [7]; at 11.0 µM 0% | [7]; at 33.0 µM 0% | [7]; at 100.0 µM 22% | [8]; [16] 7% | [8]; [17] 66% | [8]; at 50.0 µM 50.6% | [15]; at 1.2 µM -3% | [15]; at 3.7 µM -4% | [15]; at 11.0 µM -3% | [15]; at 33.0 µM -2% | [15]; at 100.0 µM -1%
active: [13]; at 50.0 µM 96.3% | [4]; at 50.0 µM 90.3% | [5]; at 50.0 µM 97.8%
